{"source": "PubChem BioAssay (EPA / NIEHS)", "note": "Activity calls are given as the source filed them. The calls were made as follows: active = hit-call score of the fitted dose curve at least 0.9, where 1 is the maximum; inactive = score below 0.9."}
{"read-out": "Hypoxia-inducible factor 1-alpha (Homo sapiens) (UniProt Q16665)", "assay": "LTEA_HepaRG_HIF1A: Life Technologies and Expression Analysis (LTEA) Assay for Hypoxia-inducible factor 1 (HIF1A) Trancription factor using HepaRG (AID 2283503)", "conditions": "mRNA level, 48 h; actives raise or lower the signal", "outline": "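HIF1A transcript level read by qRT-PCR (ACTB, GAPDH, POLR2A normalization) after 48 h chemical exposure of HepaRG cultures. Eight half-log concentrations, top 100 uM, 0.5% DMSO vehicle, duplicates; bidirectional curve fit against DMSO baseline.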"}
{"compound": "COc1cc2c(c(OC)c1OC)-c1ccc(OC)c(=O)cc1[C@@H](NC(C)=O)CC2", "AC50": "0.113 µM (active)"}
{"compound": "CCn1nc(C)c2c1C(=O)NCC(c1ccc(O)cc1)=N2", "outcome": "inactive"}
{"compound": "CCCCCCCCCC", "outcome": "inactive"}
{"compound": "O=C(O)c1ccc2c(c1)nc(C(=O)NC1CCN(C3CC3)CC1)n2Cc1cc(-c2ccc(Cl)s2)on1", "outcome": "inactive"}
{"compound": "Nc1ccn([C@@H]2O[C@H](CO)[C@@H](O)[C@@H]2O)c(=O)n1", "outcome": "inactive"}
{"compound": "OC(Cn1cncn1)(Cn1cncn1)c1ccc(F)cc1F", "outcome": "inactive"}
{"compound": "OCc1ccccc1", "outcome": "inactive"}
{"compound": "CCc1ccc(O)c(C(C)(C)C)c1", "outcome": "inactive"}
{"compound": "CCOC(N)=O", "outcome": "inactive"}
{"compound": "CC(C)CCCCCCOC(=O)C1CCCCC1C(=O)OCCCCCCC(C)C", "note": "(centres undefined)", "outcome": "inactive"}
{"compound": "c1ccc(C(O[C@@H]2CCCN(CCc3ccc4c(c3)OCO4)C2)c2ccccc2)cc1", "AC50": "78.3 µM (active)"}
{"compound": "NC(=O)N(O)[C@@H]1COc2cc(OCc3ccccc3)ccc21", "outcome": "inactive"}
{"compound": "O=c1[nH]cnc2c1ncn2[C@H]1CC[C@@H](CO)O1", "outcome": "inactive"}
{"compound": "NC(N)=O", "outcome": "inactive"}
{"compound": "COCc1nnc(-c2ccc[n+]([O-])c2)n1-c1c(Cl)c(Cl)cc2[nH]c(=O)c(=O)[nH]c12", "outcome": "inactive"}
{"compound": "OC[C@H]1O[C@@H]2O[C@H]3[C@H](O)[C@@H](O)[C@@H](O[C@H]4[C@H](O)[C@@H](O)[C@@H](O[C@H]5[C@H](O)[C@@H](O)[C@@H](O[C@H]6[C@H](O)[C@@H](O)[C@@H](O[C@H]7[C@H](O)[C@@H](O)[C@@H](O[C@H]1[C@H](O)[C@H]2O)O[C@@H]7CO)O[C@@H]6CO)O[C@@H]5CO)O[C@@H]4CO)O[C@@H]3CO", "outcome": "inactive"}
{"compound": "CC(C)CC(C)O", "note": "(centres undefined)", "outcome": "inactive"}
{"compound": "CCCCN1C(=O)[C@@H]([C@H](O)C2CCCCC2)NC(=O)C12CCN(Cc1ccc(Oc3ccc(C(=O)O)cc3)cc1)CC2", "outcome": "inactive"}
{"compound": "CC(C)c1nnc2ccc(-c3ocnc3-c3cc(F)ccc3F)cn12", "outcome": "inactive"}
{"compound": "CNC(C)=O", "outcome": "inactive"}
{"compound": "OCCNCCO", "AC50": "50 µM (active)"}
{"compound": "C=CN1CCCC1=O", "outcome": "inactive"}
{"compound": "CCCCCCCCN(C)C", "outcome": "inactive"}
{"compound": "c1ccc2ncccc2c1", "AC50": "50 µM (active)"}
{"compound": "CCCCCCOC(=O)CC(CC(=O)OCCCCCC)(OC(=O)CCC)C(=O)OCCCCCC", "outcome": "inactive"}
{"compound": "CCc1cccc(CC)c1N", "outcome": "inactive"}
{"compound": "O=C1CN(N=Cc2ccc([N+](=O)[O-])o2)C(=O)N1", "outcome": "inactive"}
{"compound": "CCCC(CCC)C(=O)O", "outcome": "inactive"}
{"compound": "Cc1ncc([C@@H](CCCCCCc2ccc3c(n2)NCCC3)CC(=O)O)cn1", "outcome": "inactive"}
{"compound": "CCCCCCCCCCCCCCCCOS(=O)(=O)O", "outcome": "inactive"}
{"read-out": "3-Hydroxy-3-Methylglutaryl-CoA Synthase 2 (HMGCS2), HMGCS2 (gene 3158)", "assay": "LTEA_HepaRG_HMGCS2: Life Technologies and Expression Analysis (LTEA) Assay for 3-Hydroxy-3-Methylglutaryl-CoA Synthase 2 (HMGCS2) using HepaRG (AID 2283504)", "conditions": "mRNA level, 48 h; actives raise or lower the signal", "outline": "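Human HepaRG cells in serum-free induction medium were exposed in duplicate for 48 h to 8-point half-log series from 100 uM top in 0.5% DMSO. HMGCS2 mRNA measured by TaqMan qRT-PCR, normalised to ACTB, GAPDH, POLR2A; bidirectional fit versus DMSO.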"}
{"compound": "COc1cc2c(c(OC)c1OC)-c1ccc(OC)c(=O)cc1[C@@H](NC(C)=O)CC2", "AC50": "0.286 µM (active)"}
{"compound": "CCn1nc(C)c2c1C(=O)NCC(c1ccc(O)cc1)=N2", "outcome": "inactive"}
{"compound": "CCCCCCCCCC", "outcome": "inactive"}
{"compound": "O=C(O)c1ccc2c(c1)nc(C(=O)NC1CCN(C3CC3)CC1)n2Cc1cc(-c2ccc(Cl)s2)on1", "outcome": "inactive"}
{"compound": "Nc1ccn([C@@H]2O[C@H](CO)[C@@H](O)[C@@H]2O)c(=O)n1", "outcome": "inactive"}
{"compound": "NC(=O)NN=Cc1ccc([N+](=O)[O-])o1", "AC50": "13.3 µM (active)"}
{"compound": "OC(Cn1cncn1)(Cn1cncn1)c1ccc(F)cc1F", "outcome": "inactive"}
{"compound": "OCc1ccccc1", "outcome": "inactive"}
{"compound": "NNC(=O)c1ccncc1", "outcome": "inactive"}
{"compound": "CCc1ccc(O)c(C(C)(C)C)c1", "outcome": "inactive"}
{"compound": "CCOC(N)=O", "outcome": "inactive"}
{"compound": "CC(C)CCCCCCOC(=O)C1CCCCC1C(=O)OCCCCCCC(C)C", "note": "(centres undefined)", "outcome": "inactive"}
{"compound": "c1ccc(C(O[C@@H]2CCCN(CCc3ccc4c(c3)OCO4)C2)c2ccccc2)cc1", "AC50": "80.8 µM (active)"}
{"compound": "CC(C)C(=O)Nc1ccc([N+](=O)[O-])c(C(F)(F)F)c1", "AC50": "72.8 µM (active)"}
{"compound": "NC(=O)N(O)[C@@H]1COc2cc(OCc3ccccc3)ccc21", "outcome": "inactive"}
{"compound": "O=c1[nH]cnc2c1ncn2[C@H]1CC[C@@H](CO)O1", "outcome": "inactive"}
{"compound": "NC(N)=O", "outcome": "inactive"}
{"compound": "COCc1nnc(-c2ccc[n+]([O-])c2)n1-c1c(Cl)c(Cl)cc2[nH]c(=O)c(=O)[nH]c12", "outcome": "inactive"}
{"compound": "OC[C@H]1O[C@@H]2O[C@H]3[C@H](O)[C@@H](O)[C@@H](O[C@H]4[C@H](O)[C@@H](O)[C@@H](O[C@H]5[C@H](O)[C@@H](O)[C@@H](O[C@H]6[C@H](O)[C@@H](O)[C@@H](O[C@H]7[C@H](O)[C@@H](O)[C@@H](O[C@H]1[C@H](O)[C@H]2O)O[C@@H]7CO)O[C@@H]6CO)O[C@@H]5CO)O[C@@H]4CO)O[C@@H]3CO", "outcome": "inactive"}
{"compound": "CC(C)CC(C)O", "note": "(centres undefined)", "outcome": "inactive"}
{"compound": "CCCCN1C(=O)[C@@H]([C@H](O)C2CCCCC2)NC(=O)C12CCN(Cc1ccc(Oc3ccc(C(=O)O)cc3)cc1)CC2", "AC50": "5.05 µM (active)"}
{"compound": "CC(C)c1nnc2ccc(-c3ocnc3-c3cc(F)ccc3F)cn12", "AC50": "59.1 µM (active)"}
{"compound": "CNC(C)=O", "outcome": "inactive"}
{"compound": "OCCNCCO", "AC50": "75 µM (active)"}
{"compound": "C=CN1CCCC1=O", "outcome": "inactive"}
{"compound": "CCCCCCCCN(C)C", "outcome": "inactive"}
{"compound": "c1ccc2ncccc2c1", "outcome": "inactive"}
{"compound": "CCCCCCOC(=O)CC(CC(=O)OCCCCCC)(OC(=O)CCC)C(=O)OCCCCCC", "outcome": "inactive"}
{"compound": "CCc1cccc(CC)c1N", "outcome": "inactive"}
{"compound": "O=C1CN(N=Cc2ccc([N+](=O)[O-])o2)C(=O)N1", "AC50": "72 µM (active)"}
{"compound": "CCCC(CCC)C(=O)O", "outcome": "inactive"}
{"compound": "Cc1ncc([C@@H](CCCCCCc2ccc3c(n2)NCCC3)CC(=O)O)cn1", "outcome": "inactive"}
{"compound": "CCCCCCCCCCCCCCCCOS(=O)(=O)O", "outcome": "inactive"}
{"compound": "CCN(CC)C(=S)SSC(=S)N(CC)CC", "outcome": "inactive"}
